The campaign covered roughly 87,000 compounds. About 540 (0.62%) were called active. The rule behind the calls is not given here. The sample as a whole holds a higher share of actives than the screen did. Measured potencies and affinities stand elsewhere.

The experiment can be described thus: inhibitors of MT1-MMP promoter transcription, cell-based, luciferase reporter, luminescence (AID 618).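 Note: actives suppress MT1-MMP promoter-driven transcription so potencies describe inhibitors.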 Particulars: MT1-MMP promoter luciferase reporter cells. A general note: In a reporter assay the amount or activity of a reporter protein is the signal.
For the molecule `CCCn1c(-c2ccc(OC)cc2)nc2c(=O)n(C)c(=O)[nH]c21`, the call was inactive.

Take `CS(=O)(=O)Nc1ccc(C(=O)Nc2ccc3c(c2)OCCO3)cc1`: the molecule was called inactive.

With `Cc1cc(NCCCN2CCOCC2)n2ncc(-c3ccccc3)c2n1`, the result was inactive.

For `Cc1ccc(-n2nc3c(c2NC(=O)c2c(-c4ccccc4Cl)noc2C)CS(=O)(=O)C3)c(C)c1`, the molecule was classed as inactive.

For the molecule `CC(C)(C)n1nnnc1CN(Cc1ccco1)Cc1cc2cc3c(cc2[nH]c1=O)OCO3`, the call was inactive.

In the case of `Cc1ccc(NC(=O)CC(O)(C(F)(F)F)C(F)(F)F)cc1`, the molecule was classed as inactive.

On to `CCOC(CNC(=O)c1ccc2nc(N3CCC(C)CC3)sc2c1)OCC`, for which the molecule was called inactive.

Regarding `O=C(NCC(c1cccs1)N1CCOCC1)c1ccco1` (centres undefined), the molecule was called inactive.

Regarding `O=C(Nc1ccc(-c2nc3ccccc3o2)cc1)C1CCCO1` (centres undefined), the result was active.

Regarding `COCCOC(=O)c1[nH]c2c(c1C)C(=O)CC(c1ccc(N(C)C)cc1)C2` (centres undefined), the result was inactive.

In the case of `CCCCOC(=O)C1C2C=C[C@]3(CN(CCCOC)C(=O)[C@H]13)O2` (some centres undefined), the molecule was called inactive.

With `Cc1[nH]c2ccccc2c1/C=N/n1cnnc1`, the call was inactive.

Consider `Cc1cc(NC(=O)c2ccccc2F)n(-c2nc3ccccc3[nH]2)n1`, for which the outcome was inactive.

For the molecule `CC(=O)N1c2ccccc2C(=O)OC1c1cccnc1` (centres undefined), the result was inactive.

`CN(C)CCCN1c2ccccc2Sc2ccc(Cl)cc21`: the molecule was classed as inactive.

Turning to `CCn1nc(C)c(NC(=O)CCCSc2nc(-c3ccco3)cc(C(F)(F)F)n2)c1C`, the call was inactive.

In the case of `COC(=O)[C@@H]1C[C@@]2(O)[C@H](O)[C@H](O)[C@H](O)C[C@H]2N1Cc1c(F)cccc1Cl`, the result was inactive.

With `O=C(Nc1ccncc1)c1ccc2c(c1)OCCO2`, the outcome was inactive.

As to `CCOC(=O)c1c(NC(=O)CN(C)C)sc(C(=O)N(CC)CC)c1C`, the molecule was classed as inactive.

For `CSc1ccccc1NC(=O)c1ccccc1N(C)S(C)(=O)=O`, the call was inactive.

Regarding `COC(=O)CSc1nc(-c2ccc(F)cc2)cc(C(F)(F)F)n1`, the outcome was inactive.

As for `O=C(CCN1C(=O)C2C3C=CC(C3)C2C1=O)N1CCN(c2ccccc2Cl)CC1` (centres undefined), the call was inactive.

With `CCOC(=O)c1[nH]c2c(c1C)C(=O)CC(c1ccco1)C2` (centres undefined), the result was active.

As for `Cc1nc(NC(=O)c2cc3c(s2)CCCCC3)sc1C(=O)N(C)C`, the molecule was classed as inactive.

Turning to `CCOc1ccc(OCc2ccc(C(=O)N3CCOCC3)cc2)cc1`, the result was inactive.

Turning to `Cc1ccc(NC(=O)NC(=O)N(c2ccccc2)S(C)(=O)=O)cc1`, the outcome was inactive.

As for `CC1(C)CC(=O)C2=C(C1)Nc1ncnn1C2c1ccccn1` (centres undefined), the molecule was classed as inactive.

Regarding `C/C=C(/C(=C/C)c1ccc(O)cc1)c1ccc(O)cc1`, the molecule was classed as inactive.

Consider `CCOCCOC(=O)CCSc1n[nH]c(=O)[nH]c1=O`, for which the molecule was classed as inactive.

On to `CN=c1scc(C)n1/N=C/c1ccc(O)cc1O`, for which the molecule was called active.

`CCNC1=C(Cl)C(=O)c2ccccc2C1=O`: the molecule was called inactive.

Regarding `CC(C)c1ccc(OCc2nc(-c3ccccn3)no2)c(Br)c1`, the outcome was inactive.

As for `COc1ccc(S(=O)(=O)Cc2ccc(C(=O)N3CCN(c4ncccn4)CC3)o2)cc1`, the outcome was inactive.

As to `c1ccc(-c2noc(-c3ccncc3)n2)nc1`, the molecule was called inactive.

On to `Clc1cc(Cl)c(OCc2nc(-c3ccccn3)no2)cc1Cl`, for which the molecule was classed as inactive.

As for `O=C(Nc1ccccc1)c1ccc2c(c1)OCCO2`, the molecule was classed as inactive.

On to `O=C(C1CCCCC1)N(Cc1ccccc1)c1ccccn1`, for which the result was inactive.

For `Cc1csc(NC(=O)c2cc3c(s2)CCC3)n1`, the molecule was called active.

Turning to `COc1cc2c(cc1OC)C1C/C(=N\O)C(CC(C)C)CN1CC2` (centres undefined), the molecule was called inactive.

As to `CN(CC(=O)NCCN1CCCCCC1)S(=O)(=O)c1cccc2nsnc12`, the call was inactive.

Turning to `CCN(CC)C(=O)C1CCCN(Cc2cccc(F)c2)C1` (centres undefined), the molecule was called inactive.

Regarding `Cc1ccc(C(=O)NNC(=O)Cc2ccccc2)cc1`, the molecule was classed as inactive.

Consider `COC(=O)CSc1cc(C(=O)c2nccn2C)c2ccccc2n1`, for which the molecule was called inactive.

Consider `O=S(=O)(Nc1ccccn1)c1ccc(C2CCCCC2)cc1`, for which the call was inactive.

`CCOC(=O)c1sc2nc(C)cc(C)c2c1N`: the molecule was called inactive.

`O=C(Nc1nc2ccc(Cl)cc2s1)c1ccco1`: the call was inactive.

As to `CO/N=C/C(=N\Nc1ccc(OC)cc1)C(=O)c1ccc(OC)cc1`, the result was inactive.

`CC(=O)c1ccc(OCC(O)CN2CCC(C)CC2)cc1` (centres undefined): the outcome was inactive.

Consider `O=c1cc(CSc2nnnn2-c2ccccc2)nc2nc[nH]n12`, for which the molecule was called inactive.

For `O=C1CC(c2ccccc2)n2nc(NC(=O)c3cccs3)nc2N1` (centres undefined), the call was inactive.

In the case of `O=C(Nc1ccc2c(c1)OCCO2)C1CCCN(c2ncccn2)C1` (centres undefined), the molecule was classed as active.

For `Cc1ccc(C(=O)N2CCN(c3cccc(Cl)c3)CC2)cc1C`, the molecule was classed as inactive.

On to `O=C(Nc1ccc(CN2CCOCC2)cc1)c1cccc(F)c1`, for which the molecule was called inactive.

For `Cc1ccc(SCc2nc(-c3ccccc3)no2)cc1`, the outcome was inactive.

In the case of `CCN1CCN(C(=O)c2cc3c(=O)oc4ccc(C)cc4c3s2)CC1`, the outcome was inactive.

Turning to `CCOC(=O)C1=NN(c2ccc(OC)cc2)C(c2ccccc2)CC1=O` (centres undefined), the result was inactive.

`CCn1c(=O)c2c(nc3n2CC(C)CN3CCc2ccccc2)n(C)c1=O` (centres undefined): the result was inactive.

Regarding `CCSc1nnc(NC(=O)CSc2nccn2-c2cccc(C)c2C)s1`, the outcome was inactive.

For `Cc1nnc(NCCc2ccccc2)[nH]c1=O`, the molecule was called inactive.

In the case of `Cc1cccc2cc(CN(Cc3cccs3)C3(c4nnnn4C4CCCC4)CCCC3)c(=O)[nH]c12`, the result was inactive.

Turning to `CCN1CCN(C(=O)c2ccc(Cl)c(S(=O)(=O)N3CCOCC3)c2)CC1`, the outcome was inactive.

As for `CC1Cc2ccccc2N1c1nc(C2CC2)nc2c1nnn2Cc1ccccc1` (centres undefined), the call was inactive.

As for `CCCNC(=O)NC(C)C12CC3CC(CC(C3)C1)C2` (centres undefined), the result was inactive.

Turning to `Cn1c(-c2ccccc2)cnc1SCC(N)=O`, the outcome was inactive.

Take `COc1ccc(-n2c(Cc3cc(=O)[nH]c(=O)[nH]3)nnc2SCC(=O)N2CCCC2)cc1`: the outcome was inactive.

Consider `CCN1/C(=C/c2ccc3ccccc3[n+]2CC)C=Cc2ccccc21`, for which the outcome was active.

For `C=CCn1c(C)cc(C(=O)CSc2nc3ccccc3o2)c1C`, the outcome was inactive.

For the molecule `O=C(Nc1nncs1)C1COc2ccccc2O1` (centres undefined), the result was inactive.

As to `CCOC(=O)c1oc2ccccc2c1CSc1nnnn1-c1ccc(C)cc1`, the outcome was inactive.

As to `Oc1ccccc1-c1cc(-c2cccc(F)c2)n[nH]1`, the outcome was inactive.

`O=C(Nc1ccc2c(c1)OCO2)C1CCCCN1S(=O)(=O)c1ccccc1` (centres undefined): the outcome was inactive.

As to `CC1CCN(C(=S)c2ccc3c(c2)OCO3)CC1`, the result was inactive.

On to `CN(C)c1ccc2c(c1)OC(N)=C(C#N)C2c1cccc(F)c1` (centres undefined), for which the molecule was classed as active.

For the molecule `O=C(Nc1ccccc1)c1cc2ccccc2o1`, the result was inactive.

For the molecule `CC(C)(C)NCC(O)COc1ccccc1C(=O)CCc1ccccc1` (centres undefined), the molecule was classed as inactive.

`COc1ccc(C(=O)C(CN2CCOCC2)c2ccccc2)cc1` (centres undefined): the molecule was called inactive.

`CCSc1nnc(NC(=O)CSc2nc3c(c(=O)n2C)SC(C)C3)s1` (centres undefined): the outcome was inactive.

On to `Cc1ccc2c(c1)CCCN2C(=O)C1CCCO1` (centres undefined), for which the outcome was inactive.

With `Cc1ccc(-c2nc(-c3cccnc3)no2)cc1`, the outcome was inactive.

Regarding `CCn1c(=O)n(CC(=O)NC2CCCC(C)C2C)c(=O)c2ccccc21` (centres undefined), the molecule was classed as inactive.

As to `CC(=O)c1c(C(C)=O)c(C)n(-c2nc(-c3ccc(Br)cc3)c(C)s2)c1C`, the result was inactive.

On to `Cc1ccc(NC(=O)C2CCN(C(=O)NC3CCCCC3)CC2)cc1`, for which the molecule was called inactive.

For the molecule `CCOc1ccccc1-c1nnc(SCC(=O)Nc2ccccc2)o1`, the molecule was classed as inactive.

Regarding `COc1ccc(N/N=C(\C=N\O)C(=O)c2ccc(OC)cc2)cc1`, the molecule was classed as active.

For the molecule `CCNc1nnc(-c2ccc(C)cc2)o1`, the molecule was called inactive.

`Clc1ccc(-c2nnc(-c3ccccc3)o2)c(Cl)c1`: the result was inactive.

For `Cc1nn(C)cc1C1C2=C(CC(C)(C)CC2=O)OC2=C1C(=O)CC(C)(C)C2`, the molecule was called inactive.

`Cc1ccc(-c2cc(NC(=O)CCl)n(-c3ccccc3)n2)cc1`: the molecule was called inactive.

For the molecule `O=C(CCN1C(=O)c2ccccc2C1=O)Nc1ccccn1`, the molecule was called inactive.

In the case of `O=C(c1ccco1)N1CCN(C(=O)N2c3ccccc3Sc3ccccc32)CC1`, the result was active.

Consider `O=C(Oc1ccc2ccccc2c1)c1ccccc1`, for which the call was inactive.

For the molecule `CCCCCCSC1=C(C#N)C(c2ccc(C)o2)CC(=O)N1` (centres undefined), the molecule was called inactive.

Turning to `CC(=O)c1c(C)[nH]c(C(=O)Nc2ccc(C)cn2)c1C`, the outcome was active.

As to `CN(C)/C=N/c1c(C#N)nnn1Cc1ccccc1`, the outcome was inactive.

As to `O=C(N/N=C/c1ccc([N+](=O)[O-])s1)c1cccc(Br)c1`, the molecule was classed as inactive.

`CCc1nnc(NC(=O)CSc2nccn2-c2cccc(C)c2C)s1`: the call was inactive.

For the molecule `CN(C)c1ccc(NC(=O)CN2CCN(CC(=O)Nc3ccc(F)cc3)CC2)cc1`, the molecule was called inactive.

`CCn1c(C)nc2cc(-c3nc4n(n3)Cc3ccccc3-4)ccc21`: the outcome was active.

For `CCOC(=O)N1CCN(c2nc(-c3ccc(OC)cc3)no2)CC1`, the molecule was called inactive.

Take `CCOc1ccc(NC(=O)CCN2CCN(c3ccccc3F)CC2)cc1`: the molecule was classed as inactive.

On to `Cc1ccc(NC(=O)c2c(C)nc(Nc3nc4ccccc4o3)nc2C)cc1`, for which the call was inactive.

For `CC(C)(C)Nc1nc(NCc2cccnc2)nc(N2CCOCC2)n1`, the molecule was classed as inactive.

As to `COc1ccc(-c2nc3c(n2O)CCCC3=O)cc1OC`, the result was inactive.

Regarding `CCOC(=O)c1[nH]c(C)c(CN(Cc2ccco2)C(=O)C(F)(F)F)c1C`, the molecule was called inactive.

For the molecule `COC(=O)c1ccccc1NC(=O)CN1CCC(NC(=O)c2ccccc2C)CC1`, the call was inactive.

In the case of `Cc1ccc(-c2c(C(=O)N3CCOCC3)oc(=O)c3ccccc23)cc1`, the molecule was classed as inactive.

Regarding `c1ccc(C2=Nn3c(nnc3-c3ccncc3)SC2)cc1`, the molecule was called inactive.

As to `COc1cc(C2=NOC(C(=O)NCc3cccs3)C2)cc(OC)c1OC` (centres undefined), the molecule was classed as inactive.

For `Cc1cccc(NC(=S)NNC(=O)CCn2nc(C)c([N+](=O)[O-])c2C)c1`, the result was inactive.

With `O=C(c1cccn2c(=O)c3cc(Br)ccc3nc12)N1CCN(c2ccccn2)CC1`, the molecule was classed as inactive.

Turning to `CCCCOc1cccc(C(=O)O)c1`, the molecule was called inactive.

In the case of `Cc1cn(Cc2ccccc2)c(=O)[nH]c1=O`, the result was inactive.

In the case of `Cc1cc2ncn(CC(O)COC3CCCCC3)c2cc1C` (centres undefined), the molecule was called inactive.

Turning to `COc1ccc(C(=O)Nc2ccc(C)cn2)c(OC)c1`, the molecule was called active.

With `COc1ccc(-c2cc3nc4c(c(=O)n3[nH]2)CCC4)cc1`, the molecule was called inactive.

For the molecule `CCOC(=O)C(NC(=O)CC(C)C)(Nc1cc(C)on1)C(F)(F)F` (centres undefined), the outcome was inactive.

Take `Cc1cc(C)c2c(N)c(C(=O)NC3CC3)sc2n1`: the molecule was classed as inactive.

As to `O=C(c1cccc(Cl)c1)N1CCN(c2ccccn2)CC1`, the result was inactive.

For `COc1ccc(NS(=O)(=O)c2cc(C)ccc2C)cc1`, the result was inactive.

Take `Nc1nnnn1/N=C/c1cccc(OCc2ccccc2Cl)c1`: the call was inactive.

Regarding `C=CCNc1sc(C(=O)c2ccc(Br)s2)c(N)c1C#N`, the molecule was called inactive.

With `O=C(Nc1nc2ccccc2[nH]1)c1ccc(F)cc1`, the molecule was classed as active.

In the case of `O=C(Cc1ccccc1)Nc1ccc(NC(=O)c2ccco2)nc1`, the molecule was classed as inactive.

`Brc1ccc2nc(CSc3ncn[nH]3)cn2c1`: the molecule was called inactive.

`Cc1ccc(NC(=O)c2cccs2)cc1`: the outcome was inactive.

For `Nc1nc(-c2ccccc2)cs1`, the molecule was called inactive.

As for `Cc1nc2ncnn2c(C)c1CCC(=O)Oc1ccccc1`, the molecule was called inactive.

On to `Cc1sc2ncnc(Oc3ccc(-n4ccnc4)cc3)c2c1C`, for which the call was inactive.

In the case of `Cc1cc(N2CCCC2=O)cc(C)c1S(=O)(=O)NCCOc1ccc(C(C)(C)C)cc1`, the call was inactive.

For the origin of these results see PubChem BioAssay AID618 (Sanford-Burnham Center for Chemical Genomics, 2007).
